# Results: the supplement of paper PMC10338343
# ± gives the standard deviation. In all, about 6,200 sequences were measured (“pre-steady-state target cleavage rate”: median about 0.29, highest 2% from about 2 on). The sample holds the highest values, similar sequences and a random draw of the others, so the mix is not that of the screen.
# Tested on: MIWI (PIWIL1) piRISC loaded with piRNA #1 (30 nt)
# Assay: pre-steady-state target cleavage rate (min^-1); MIWI and MILI are mouse PIWI proteins and EfPiwi is from a freshwater sponge; tags in brackets are library labels; higher = faster piRNA-guided slicing of the target
# Settings: guide: piRNA #1 5'p-UGAGGUAGUAGGUUGUAUAGUAUCCAGAGG; auxiliary factor: 500 nM mouse GTSF1
# Description: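 Cleave-'n-Seq: a library of target RNAs (target site embedded in constant flanks, ACAGCATTCCGCGTTAGTGATATCCG... 5' flank; DNA-blocked outside the site) at 0.1 nM was incubated with 1 nM active mouse MILI or MIWI piRISC (synthetic 5'-monophosphorylated piRNA guide) with or without 500 nM mouse GTSF1 at 33 °C for 1 min to 16 h. Uncleaved targets were sequenced and normalised to non-target controls, and the pooled three trials were fitted to a burst-and-steady-state model to give the pre-steady-state cleavage rate (min^-1; k3 is constrained to at most 1e-4). Sequence is the target site only; target names encode pairing extent (gX:gY) and contiguous / 1-mismatch / 2-mismatch / bulge geometry. Fits with R² ≤ 0 are excluded.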
row,Sequence,pre-steady-state target cleavage rate
1,CCUCUGGAUACUAUACAACCUACUACACUCA,0.874 ± 0.073
2,GGACUGGAUACUAUACAACCUACUACCUCC [g2:g27:cont:t1C],1.42 ± 0.088
3,CCUCUUGAUACUAUACAACCUACUACCUCA,2.33 ± 0.14
4,CCUGUGCAUACUAUACAACCUACUACCUCA,2.3 ± 0.15
5,GGAGAUGAUACUAUACAACCUACUACCUCA,1.86 ± 0.095
6,GGAGACCUAUGUAUACAACCUACUACUCA,0.00349 ± 0.0019
7,GCUCUGGAUACUAUCACAACCUACUACCUCA,1.62 ± 0.12
8,CCUCUGGCAUACUAUACAACCUACUACCUCA,2.31 ± 0.12
9,GGAGACGAUUCUAUACAACCUACUACGUCA,0.92 ± 0.069
10,GCUCUGGAUACUAUACAACCUACUACCUCG [g2:g29:cont:t1G],1.29 ± 0.098
11,CCUCUGGAUACUAUACAACCUACUACCUCU [g2:g30:cont:t1U],2.36 ± 0.14
12,CCUCUGAGAUACUAUACAACCUACUACCUCA,0.572 ± 0.056
13,GGAGACGAUACAAUUCAACCUACUACCUCA,0.664 ± 0.073
14,GGAGAGGUUACUAAACAACCUACUACCUCA,1.21 ± 0.08
15,GGAGACGAUACUAUAGAACCUACUACCUCA,1.14 ± 0.066
16,CCUCUUGGAUACUAUACAACCUACUACCUCA,2.3 ± 0.12
17,GCUCUGGAUACUAUACAACCAACUACCACA,0.153 ± 0.018
18,CACUCUGGAUACUAUACAACCUACUACCUCA,2.09 ± 0.12
19,GGACUGGCAUACUAUACAACCUACUACCUCA,1.68 ± 0.12
20,GGAGACCUAUGAUAUGUACCUACUAACUCA,< 0.0001
21,GGUCUGGAUACUAUAUAACCUACUACCUCA,1.86 ± 0.1
22,CCUCUGGUUACUAUACAACCUACUACCACA,1.79 ± 0.14
23,CCUCUGGAAACUAUACAACCUACUACCACA,2.19 ± 0.26

row,Sequence,pre-steady-state target cleavage rate
1,GGAGAGGAUACUAUACAACCUACCUACCUCA,1.05 ± 0.059
2,GCACUGGAUACAAUACAACCUACUACCUCA,1.8 ± 0.1
3,CCUCUGAAUACUAUACAACCUACUACCUCA,2.09 ± 0.13
4,GGAGUGCAUACUAUACAACCUACUACGUCA,0.629 ± 0.053
5,GGAGUGGAUAUUAUACAACCUACUACCUCA,1.48 ± 0.072
6,GGAGAGGAUACUAUUCAACCUACUACCUCA,1.23 ± 0.062
7,GGACUCGAUACAAUACAACCUACUACCUCA,1.46 ± 0.095
8,CCUCUGGAAUACUAUACAACCUACUACCUCA,2.19 ± 0.13
9,CCUCUGGAUACUAUACAACCUACCUACCUCA,1.8 ± 0.11
10,CCCCUGGAUACUAUACAACCUACUACCUCA,2.45 ± 0.15
11,GGUCUCGAUACAAUACAACCUACUACCUCA,1.77 ± 0.12
12,GGAGACCAUACUAUACAACCUACUACUUCA,2.14 ± 0.14
13,GGAGACCUAUCUAUACAACCUUCUACCACA,0.136 ± 0.015
14,GCUCUGGAUACUAUACAACCUACAUGCUCA,0.589 ± 0.072
15,GGUCACGAUACUAUACAACCUACUACCUCA,1.89 ± 0.12
16,GGACUCGAUACUAUACAACCUACUACCUCA,1.69 ± 0.12
17,GGAGACCUAUGAUAACAACCUACAUGGAGA [g8:g16:cont:t1A],< 0.0001
18,GCUCUGGAUAGUAUACAACCUACUACCUGA,0.324 ± 0.045
19,GGAGACCUAUCUAUAGAACCUAGUACCUCA,0.0363 ± 0.0089
20,GCUCUGGAUACGAUACAACCUACUACCUCA,1.7 ± 0.086
21,CCUCUGGAUACUAUACAACCUACUACCUCC [g2:g30:cont:t1C],2.18 ± 0.14
22,GGUCUGGAUACUAUACAACCUACUACCUCCA,2.06 ± 0.12
23,GCUCUAGGAUACUAUACAACCUACUACCUCA,1.85 ± 0.095

row,Sequence,pre-steady-state target cleavage rate
1,GCUCUGGUUACUAUUCAACCUACUACCUCA,1.88 ± 0.12
2,GGUCUGCAUACUUUACAACCUACUACCUCA,1.48 ± 0.12
3,GGUCUGAGAUACUAUACAACCUACUACCUCA,1.89 ± 0.11
4,GGAGACCAUUCUUUACAACCUACUACCUCA,0.387 ± 0.059
5,GGAGUGCAUAGUAUACAACCUACUACCUCA,0.659 ± 0.04
6,GGAGAGGAUACUAUACAACCUAGUACCUCA,0.145 ± 0.031
7,GGUCUGGAUACUAUACAACCUUACUACCUCA,0.00317 ± 0.0022
8,GGUUGGAUACUAUACAACCUACUACCUCA,1.78 ± 0.1
9,CCUCUGGAUACUAUACAACCUACUUCCACA,0.337 ± 0.05
10,GGAGACCUAUCUAUACAACCUACUUCCUGA,0.0338 ± 0.01
11,GGUCUGGAAACUAUUCAACCUACUACCUCA,1.58 ± 0.096
12,GGAGUGGAUACUGAUACAACCUACUACCUCA,1.3 ± 0.098
13,GGAGACCUAACUAUACAACCUACUACCAGA,0.385 ± 0.062
14,GCUCUGGAUAGUAUACUACCUACUACCUCA,0.858 ± 0.049
15,GGAGAGGAAACUAUACAUCCUACUACCUCA,1.19 ± 0.074
16,CCACUGGAUUCUAUACAACCUACUACCUCA,2.08 ± 0.12
17,GGAGUGUGAUACUAUACAACCUACUACCUCA,1.81 ± 0.1
18,GCUCUGCAUACUAUACAACCUACUACGUCA,1.24 ± 0.086
19,GGUCUGGAAUACUAUACAACCUACUACCUCA,1.83 ± 0.11
20,CCUCUGGAUACUAUAGAACCUACUACCACA,0.372 ± 0.042
21,GCUCUGGCUACUAUACAACCUACUACCUCA,1.93 ± 0.099
22,CCUCAGCAUACUAUACAACCUACUACCUCA,2.12 ± 0.13
23,GGAGACCUUACAAUAGAACCUACUACCUCA,0.167 ± 0.022

row,Sequence,pre-steady-state target cleavage rate
1,GGAGACCAUACUAUACAACCUACUACCUACA,1.77 ± 0.18
2,CCUCUCGAUACUAUACAACCUACUACCACA,2.21 ± 0.12
3,GGAGACCAUACUAUACAACCUACUACCAUCA,1.35 ± 0.087
4,GGAGACCUAACUAUACUAGCUACUACCUCA,0.0132 ± 0.006
5,CCUCUAGAUACUAUACAACCUACUACCUCA,2.2 ± 0.13
6,GGUCUGGUUUCUAUACAACCUACUACCUCA,1.8 ± 0.12
7,CCUCUGGAUACUAAACAACCUACAACCUCA,1.48 ± 0.12
8,GGUCUGAUACUAUACAACCUACUACCUCA,1.79 ± 0.1
9,GCUCUGGAUACUAAAGAACCUACUACCUCA,1.17 ± 0.087
10,GCUCAGGAUACUAUACAACCUACUACCUGA,0.681 ± 0.042
11,GCUCUGCAUACUAUUCAACCUACUACCUCA,1.93 ± 0.12
12,GCUCUGUGAUACUAUACAACCUACUACCUCA,1.81 ± 0.11
13,GGAGUGCAUACUAUACUACCUACUACCUCA,1.13 ± 0.092
14,CCUCUGGAUACUAAACAACCUACUACCUCA,1.86 ± 0.12
15,GCUCUGGAUACUAUACAACCUACAACCUGA,0.744 ± 0.14
16,GGUCUGGAUACUUAUCAACCUACUACCUCA,0.863 ± 0.11
17,GCUCUGGAUACUAUACAACCUACUUACCUCA,2.1 ± 0.13
18,GGUCUGGAUACUAUACAACCUACUACCUCU [g2:g28:cont:t1U],1.59 ± 0.11
19,GGAGAGGAAACAAUACAACCUACUACCUCA,0.95 ± 0.079
20,GGAGAGGGUACUAUACAACCUACUACCUCA,1.17 ± 0.051
21,GGAGAGAUACUAUACAACCUACUACCUCA,1.89 ± 0.11
